{"source": "PubChem BioAssay AID435030", "about": "(The Scripps Research Institute Molecular Screening Center, 2010)", "note": "Hit rate of the full screen: of about 330,000 compounds, about 940 (0.28%) were called active. The sample as a whole holds a higher share of actives than the screen did. Values without a mark were called inactive. Rule as the data show it: active = inhibition above about 12%; inactive = the rest."}
{"experiment": "growth inhibition of E. coli expressing H. pylori AddAB, primary screen, AddAB inhibitor project, absorbance (AID 435030);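 also: 0% = vehicle wells of infected cells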", "settings": "at 11.9 µM, stronger effect = higher value"}
{"molecule": "Cc1ccc(-c2nn(CCC#N)cc2C(=O)O)cc1C", "inhibition": "2.06%"}
{"molecule": "C/C(=N/O)c1ccc2ccc3ccccc3c2c1", "inhibition": "1.43%"}
{"molecule": "O=[N+]([O-])c1cnc2ccc3ccccc3c2c1", "inhibition": "50.7% (active)"}
{"molecule": "Cc1ccc(-n2c(-c3ccc([N+](=O)[O-])cc3)nc3ccccc3c2=O)cc1", "inhibition": "0.16%"}
{"molecule": "C[C@]12CC[C@H](O)CC1=C([N+](=O)[O-])CC1C2CC[C@@]2(C)C1CC[C@@H]2O", "note": "(stereo not given in full)", "inhibition": "1.39%"}
{"molecule": "CCc1nc2ccccc2c(=O)n1-c1cccc(OC)c1", "inhibition": "1.96%"}
{"molecule": "CN(C)S(=O)(=O)c1cc(C(=O)N2CCC(C(=O)O)(c3ccccc3)CC2)ccc1Cl", "inhibition": "23.8% (active)"}
{"molecule": "CCc1ccc(OCC(=O)N2CCN(CC(=O)Nc3ccccc3Cl)CC2)cc1", "inhibition": "-0.08%"}
{"molecule": "c1ccc2sc(N3CCNCC3)nc2c1", "inhibition": "-0.09%"}
{"molecule": "COc1ccc(S(=O)(=O)NCc2ccc(C(=O)N3CCC4(CC3)OCCO4)cc2)cc1", "inhibition": "2.3%"}
